Reference: publication PMC9838217, “Structure of SALL4 zinc finger domain reveals link between AT-rich DNA binding and Okihiro syndrome”
Numbering of substitutions follows the chain as printed.

target: T1, SALL4 ZFC4 WT (HT-SELEX) (Mus musculus, UniProt Q8BX22 870-940); test: HT-SELEX; high values mean tight binding; settings: protein: recombinant; vector His6-GST; dsDNA, one strand shown
T1 sequence: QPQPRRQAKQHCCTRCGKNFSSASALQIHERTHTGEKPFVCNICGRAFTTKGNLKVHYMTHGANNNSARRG
Summary of the method: (§1)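 Purified recombinant mouse SALL4 zinc finger cluster 4 (residues 870–940, 1 µg) was incubated with library DNA (1.5 µg first cycle, 200 ng later) in 100 µl of 10 mM Tris–HCl pH 7.5, 50 mM NaCl, poly(dI-dC) and DTT for 10 min at room temperature, with Ni2+ bead capture and reselection for up to 6 cycles in triplicate. MiSeq reads were scanned for 6-mers. Binding signal is each canonical k-mer's read fraction as fold change relative to the initial random library.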

| Sequence | binding signal |
| --- | --- |
| ATCAGC | 0.664 ± 0.0167 fold-change vs cycle 0 |
| AGATCC | 0.821 ± 0.0254 fold-change vs cycle 0 |
| ATGTCC | 0.723 ± 0.0385 fold-change vs cycle 0 |
| TACCCA | 0.781 ± 0.0395 fold-change vs cycle 0 |
| GTTACA | 1.35 ± 0.0329 fold-change vs cycle 0 |
| CAACAA | 1.1 ± 0.0197 fold-change vs cycle 0 |
| CAGAAA | 1.12 ± 0.0595 fold-change vs cycle 0 |
| CCGAAC | 0.325 ± 0.00544 fold-change vs cycle 0 |
| ATGTCA | 1.23 ± 0.0617 fold-change vs cycle 0 |
| AATGGA | 1.38 ± 0.0388 fold-change vs cycle 0 |
| AATGGG | 0.774 ± 0.0508 fold-change vs cycle 0 |
| CTAGTC | 0.766 ± 0.0364 fold-change vs cycle 0 |
| AGTGAG | 0.933 ± 0.017 fold-change vs cycle 0 |
| GGGAGA | 0.48 ± 0.0185 fold-change vs cycle 0 |
| CCCAAC | 0.395 ± 0.0223 fold-change vs cycle 0 |
| CATGAC | 0.822 ± 0.0546 fold-change vs cycle 0 |
| ATGAGG | 0.907 ± 0.0235 fold-change vs cycle 0 |
| ATTAGG | 1.38 ± 0.0909 fold-change vs cycle 0 |
| GCTAAC | 0.704 ± 0.0424 fold-change vs cycle 0 |
| AGGACG | 0.361 ± 0.014 fold-change vs cycle 0 |

| Sequence | binding signal |
| --- | --- |
| CATTCG | 0.667 ± 0.027 fold-change vs cycle 0 |
| GACCTA | 0.743 ± 0.0147 fold-change vs cycle 0 |
| GGATCC | 0.489 ± 0.0186 fold-change vs cycle 0 |
| CGGTAC | 0.362 ± 0.0117 fold-change vs cycle 0 |
| TAGCAA | 1.14 ± 0.0337 fold-change vs cycle 0 |
| ATTACC | 1.49 ± 0.0761 fold-change vs cycle 0 |
| GAATGC | 0.632 ± 0.0438 fold-change vs cycle 0 |
| GGGAAA | 0.693 ± 0.0334 fold-change vs cycle 0 |
| CAGTAC | 0.772 ± 0.0398 fold-change vs cycle 0 |
| CAAATA | 1.9 ± 0.117 fold-change vs cycle 0 |
| CATAAC | 1.83 ± 0.124 fold-change vs cycle 0 |
| AACTAT | 2.16 ± 0.123 fold-change vs cycle 0 |
| AAATCG | 0.874 ± 0.0288 fold-change vs cycle 0 |
| ATATCG | 1.31 ± 0.0501 fold-change vs cycle 0 |
| CTTCAC | 0.856 ± 0.0564 fold-change vs cycle 0 |
| GCGTAA | 0.494 ± 0.0275 fold-change vs cycle 0 |
| ACGTTG | 0.659 ± 0.0218 fold-change vs cycle 0 |
| CCATCA | 0.823 ± 0.0184 fold-change vs cycle 0 |
| GTAGAA | 1.21 ± 0.0427 fold-change vs cycle 0 |
| AGCAAC | 0.642 ± 0.0202 fold-change vs cycle 0 |

target: T2, SALL4 ZFC4 R900W (HT-SELEX) (Mus musculus, UniProt Q8BX22 870-940, R900W); test: HT-SELEX; high values mean tight binding; settings: protein: recombinant; vector His6-GST; dsDNA, one strand shown
T2 sequence: T1 sequence with R31W
Summary of the method: as §1

| Sequence | binding signal |
| --- | --- |
| ATCAGC | 0.738 ± 0.048 fold-change vs cycle 0 |
| AGATCC | 0.949 ± 0.0348 fold-change vs cycle 0 |
| ATGTCC | 0.831 ± 0.0392 fold-change vs cycle 0 |
| TACCCA | 0.882 ± 0.0184 fold-change vs cycle 0 |
| GTTACA | 1.46 ± 0.0565 fold-change vs cycle 0 |
| CAACAA | 1.21 ± 0.0488 fold-change vs cycle 0 |
| CAGAAA | 1.18 ± 0.0406 fold-change vs cycle 0 |
| CCGAAC | 0.387 ± 0.0114 fold-change vs cycle 0 |
| ATGTCA | 1.34 ± 0.0399 fold-change vs cycle 0 |
| AATGGA | 1.47 ± 0.0617 fold-change vs cycle 0 |
| AATGGG | 0.854 ± 0.0662 fold-change vs cycle 0 |
| CTAGTC | 0.918 ± 0.0254 fold-change vs cycle 0 |
| AGTGAG | 1.03 ± 0.0394 fold-change vs cycle 0 |
| GGGAGA | 0.566 ± 0.0484 fold-change vs cycle 0 |
| CCCAAC | 0.437 ± 0.0176 fold-change vs cycle 0 |
| CATGAC | 0.938 ± 0.0407 fold-change vs cycle 0 |
| ATGAGG | 1.03 ± 0.0436 fold-change vs cycle 0 |
| ATTAGG | 1.48 ± 0.0913 fold-change vs cycle 0 |
| GCTAAC | 0.792 ± 0.0586 fold-change vs cycle 0 |
| AGGACG | 0.462 ± 0.00636 fold-change vs cycle 0 |

| Sequence | binding signal |
| --- | --- |
| CATTCG | 0.769 ± 0.0521 fold-change vs cycle 0 |
| GACCTA | 0.857 ± 0.0141 fold-change vs cycle 0 |
| GGATCC | 0.559 ± 0.0217 fold-change vs cycle 0 |
| CGGTAC | 0.437 ± 0.0232 fold-change vs cycle 0 |
| TAGCAA | 1.17 ± 0.0822 fold-change vs cycle 0 |
| ATTACC | 1.51 ± 0.105 fold-change vs cycle 0 |
| GAATGC | 0.728 ± 0.0366 fold-change vs cycle 0 |
| GGGAAA | 0.767 ± 0.0294 fold-change vs cycle 0 |
| CAGTAC | 0.92 ± 0.0398 fold-change vs cycle 0 |
| CAAATA | 1.72 ± 0.1 fold-change vs cycle 0 |
| CATAAC | 1.43 ± 0.0541 fold-change vs cycle 0 |
| AACTAT | 1.96 ± 0.0882 fold-change vs cycle 0 |
| AAATCG | 0.918 ± 0.0124 fold-change vs cycle 0 |
| ATATCG | 1.15 ± 0.0369 fold-change vs cycle 0 |
| CTTCAC | 1.04 ± 0.0731 fold-change vs cycle 0 |
| GCGTAA | 0.556 ± 0.0061 fold-change vs cycle 0 |
| ACGTTG | 0.753 ± 0.0161 fold-change vs cycle 0 |
| CCATCA | 0.957 ± 0.0265 fold-change vs cycle 0 |
| GTAGAA | 1.36 ± 0.0162 fold-change vs cycle 0 |
| AGCAAC | 0.736 ± 0.0162 fold-change vs cycle 0 |

target: T3, SALL4 ZFC4 G921D (HT-SELEX) (Mus musculus, UniProt Q8BX22 870-940, G921D); test: HT-SELEX; high values mean tight binding; settings: protein: recombinant; vector His6-GST; dsDNA, one strand shown
T3 sequence: T1 sequence with G52D
Summary of the method: as §1

| Sequence | binding signal |
| --- | --- |
| ATCAGC | 0.836 ± 0.0337 fold-change vs cycle 0 |
| AGATCC | 1.045 ± 0.00383 fold-change vs cycle 0 |
| ATGTCC | 0.904 ± 0.0203 fold-change vs cycle 0 |
| TACCCA | 0.886 ± 0.035 fold-change vs cycle 0 |
| GTTACA | 1.37 ± 0.0864 fold-change vs cycle 0 |
| CAACAA | 1.2 ± 0.0481 fold-change vs cycle 0 |
| CAGAAA | 1.15 ± 0.0688 fold-change vs cycle 0 |
| CCGAAC | 0.512 ± 0.0786 fold-change vs cycle 0 |
| ATGTCA | 1.32 ± 0.0617 fold-change vs cycle 0 |
| AATGGA | 1.39 ± 0.0841 fold-change vs cycle 0 |
| AATGGG | 0.883 ± 0.0427 fold-change vs cycle 0 |
| CTAGTC | 0.941 ± 0.0142 fold-change vs cycle 0 |
| AGTGAG | 1.05 ± 0.0473 fold-change vs cycle 0 |
| GGGAGA | 0.638 ± 0.033 fold-change vs cycle 0 |
| CCCAAC | 0.544 ± 0.0399 fold-change vs cycle 0 |
| CATGAC | 1 ± 0.0669 fold-change vs cycle 0 |
| ATGAGG | 1.06 ± 0.0374 fold-change vs cycle 0 |
| ATTAGG | 1.4 ± 0.0983 fold-change vs cycle 0 |
| GCTAAC | 0.89 ± 0.0355 fold-change vs cycle 0 |
| AGGACG | 0.558 ± 0.0296 fold-change vs cycle 0 |

| Sequence | binding signal |
| --- | --- |
| CATTCG | 0.847 ± 0.0186 fold-change vs cycle 0 |
| GACCTA | 0.926 ± 0.0368 fold-change vs cycle 0 |
| GGATCC | 0.643 ± 0.0527 fold-change vs cycle 0 |
| CGGTAC | 0.552 ± 0.049 fold-change vs cycle 0 |
| TAGCAA | 1.21 ± 0.0899 fold-change vs cycle 0 |
| ATTACC | 1.43 ± 0.105 fold-change vs cycle 0 |
| GAATGC | 0.816 ± 0.0183 fold-change vs cycle 0 |
| GGGAAA | 0.812 ± 0.0285 fold-change vs cycle 0 |
| CAGTAC | 0.957 ± 0.0386 fold-change vs cycle 0 |
| CAAATA | 1.55 ± 0.137 fold-change vs cycle 0 |
| CATAAC | 1.37 ± 0.0667 fold-change vs cycle 0 |
| AACTAT | 1.76 ± 0.173 fold-change vs cycle 0 |
| AAATCG | 1.02 ± 0.0396 fold-change vs cycle 0 |
| ATATCG | 1.194 ± 0.00992 fold-change vs cycle 0 |
| CTTCAC | 1.03 ± 0.0678 fold-change vs cycle 0 |
| GCGTAA | 0.651 ± 0.033 fold-change vs cycle 0 |
| ACGTTG | 0.822 ± 0.0177 fold-change vs cycle 0 |
| CCATCA | 0.949 ± 0.0116 fold-change vs cycle 0 |
| GTAGAA | 1.27 ± 0.0697 fold-change vs cycle 0 |
| AGCAAC | 0.849 ± 0.0333 fold-change vs cycle 0 |
